Source: PubChem BioAssay (National Center for Advancing Translational Sciences (NCATS))
D1 antag = human D1 dopamine receptor antagonism; P21728; HEK293 TREx D1 cells, calcium flux, dopamine EC80; stronger effect = lower value; activity change, negative = inhibition, % at 10 µM; 360,000 compounds, 3.2% hits; AID 504652; in the data active = activity change below about -30%
Target sequence (P21728 whole entry, looked up): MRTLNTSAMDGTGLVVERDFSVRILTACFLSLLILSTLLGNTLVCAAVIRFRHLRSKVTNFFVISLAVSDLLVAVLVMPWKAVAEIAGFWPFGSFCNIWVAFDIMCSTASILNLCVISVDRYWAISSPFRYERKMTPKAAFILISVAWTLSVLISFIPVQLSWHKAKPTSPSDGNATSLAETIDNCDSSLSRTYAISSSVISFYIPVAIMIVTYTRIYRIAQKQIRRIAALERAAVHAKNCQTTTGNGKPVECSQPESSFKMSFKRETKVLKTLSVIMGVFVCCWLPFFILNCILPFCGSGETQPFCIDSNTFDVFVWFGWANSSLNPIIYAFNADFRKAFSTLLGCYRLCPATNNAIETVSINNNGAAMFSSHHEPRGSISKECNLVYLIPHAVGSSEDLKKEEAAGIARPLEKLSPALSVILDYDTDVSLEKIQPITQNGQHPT
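Compound effects on dopamine-evoked calcium signalling were measured in tetracycline-induced HEK293 Trex D1 cells. Dopamine at EC80 followed a 180 s compound pre-read, and fluorescence was tracked kinetically for 180 s more.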
D3 ag = agonists of human D3 dopamine receptor; D3R DiscoveRx beta-arrestin cells, luminescence, 90 min; max activation, %; AID 652048; P35462; 410,000 compounds, 0.58% hits; in the data active = max activation above about 30%
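Agonist-mode cell screen: cells plated at 1500/well and incubated overnight at 37 °C, then exposed to library compounds for 90 min at 37 °C. Detection reagent was added for 30–60 min at room temperature, and luminescence was read.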
D1 potentiator = enhances dopamine response at the human D1 receptor; HEK293 TREx D1 cells, calcium flux, dopamine EC20 potentiation; potentiation, % at 10 µM; 360,000 compounds, 0.036% hits; P21728; in the data active = potentiation above about 30%
D1 ag = activates the human D1 dopamine receptor. HEK293 T-REx D1 cells, calcium flux, agonist mode. activation, % at 2 µM. 360,000 compounds, 1% hits; in the data active = activation above about 30%
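Inducible HEK293 T-REx D1 cells, force-coupled to calcium signalling, were plated at 4000 cells/well with tetracycline and held overnight at 30 C. After no-wash calcium dye loading, compound-evoked calcium rise over 180 s flagged agonists.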
DRD3 antagonist = blocks the human D3 dopamine receptor; D3R cells, DiscoveRx beta-arrestin luminescence, antagonist mode; stronger effect = lower value; max response, negative = inhibition, %; 360,000 compounds, 2.5% hits; P35462; in the data active = max response below about -50%; inconclusive = no clear call, values can overlap the other calls
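Cells expressing the human receptor were seeded at 1500 cells/well, incubated overnight at 37 degrees C in 5% CO2, then exposed to library compounds with dopamine controls for 90 minutes at 37 degrees C before luminescent detection.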
Each line names hits and unclear results; the compound was inactive in the other large screens. Shown are actives, neighbours in structure and some others; about 6% of the full set was active somewhere.

COc1ccc(OC)c(NC(=O)c2cccc(N3C(=O)C4C5CCC(C5)C4C3=O)c2)c1 (configuration not stated)	none
N#CC(NC(=O)OCc1ccccc1)c1ccccc1 (configuration not stated)	DRD3 antagonist -54.3
CCOC(=O)c1[nH]c(C)c(C(=O)OCC)c1C	none (no result: D1 potentiator)
Cc1ccc(-c2onc(C)c2C)cc1S(=O)(=O)NC1CCCCC1	D1 antag -63 (no result: DRD3 antagonist)
Cc1c(N=NC2=C(O)CCCC2=O)c(=O)n(-c2ccccc2)n1C	DRD3 antagonist -83
CCc1ccc2occ(CC(=O)Nc3sc4c(c3C(=O)NCCOC)CCCC4)c2c1	none (no result: DRD3 antagonist)
C[C@@H](CN(C)C)CN1c2ccccc2Sc2ccccc21	none (no result: D1 antag, D1 potentiator, D1 ag, DRD3 antagonist)
O=C(CN1C(=O)COc2ccc(S(=O)(=O)N3CCOCC3)cc21)N1CCN(c2cccc(C(F)(F)F)c2)CC1	none (no result: DRD3 antagonist)
O=C1CC(c2nc(-c3ccc(Cl)cc3)no2)CN1c1ccc2c(c1)OCCO2 (configuration not stated)	none (no result: DRD3 antagonist)
c1ccc2c(c1)CC(N1CCCCC1)c1ccccc1N2 (configuration not stated)	none
C/C(=C1/C(=O)N(c2ccc([N+](=O)[O-])cc2)N=C1c1ccccc1)N(C)C	D1 ag 34 (no result: D3 ag, DRD3 antagonist)
Cc1ccc(-n2ncc3c(NCCc4ccccc4)ncnc32)cc1Cl	D1 antag -36.1, D3 ag 36.6 (no result: DRD3 antagonist)
O=C(CSc1nnc(CNC(=O)c2ccccc2F)n1-c1ccccc1)Nc1ccccc1F	none (no result: DRD3 antagonist)
COc1cn(-c2ccccc2)nc1C(=O)Nc1ccccc1	none
COc1cc(C(=O)NNC(=O)C2CC=CCC2C(=O)O)cc(OC)c1OC (configuration not stated)	none
C(=C\c1ccccc1)/CN1CCN(C(c2cccc3ccccc23)c2nnnn2C2CCCC2)CC1 (configuration not stated)	DRD3 antagonist -99 (no result: D1 antag, D1 potentiator, D1 ag)
CC(=O)N1c2ccc(S(=O)(=O)N3CCN(c4ccc(C)cc4C)CC3)cc2CC1C (configuration not stated)	none (no result: DRD3 antagonist)
CN1CCN(C(CNC(=O)C(=O)Nc2ccccc2)c2ccc3c(c2)OCO3)CC1 (configuration not stated)	none (no result: DRD3 antagonist)
COC(=O)c1[nH]c2cccc(OC)c2c1NC(=O)CCN1CCC(C)CC1	DRD3 antagonist -77.1
COc1ccc(F)c(CN(C)CC2CCCN(CCc3ccc(F)cc3)C2)c1 (configuration not stated)	D1 antag -58
CCOC(=O)c1cccc(NC(=O)COc2nsnc2N2CCOCC2)c1	none (no result: D1 potentiator)
CCCOc1ccccc1C(=O)Nc1ccc(S(=O)(=O)N2CCN(C)CC2)cc1	D1 antag -49
Cc1cccc(N2CCN(CC3CCCCC3)CC2)c1C	DRD3 antagonist -97
COc1ccc(OCCn2c(=N)n(CCO)c3ccccc32)cc1	none
Cc1cccc(CNC(=O)Cc2csc3ccccc23)c1	none (no result: DRD3 antagonist)
COC(=O)COc1nsnc1N1CCOCC1	D1 antag -60
CCOc1ccc(NC(=O)NC(=O)N(C(C)C)S(C)(=O)=O)cc1	D1 antag -35
FC(F)(F)c1ccccc1Cc1c(-c2ccc(Cl)cc2)nc2ccc(Cl)cn12	none (no result: D1 antag, D1 potentiator, D1 ag)
COc1cccc(CCNC(=O)c2cnc3sc(N4CCCC4)nn3c2=O)c1	none (no result: DRD3 antagonist)
COc1ccc(NC(=O)Cn2c3ncccc3c(=O)n2-c2ccc(C)c(C)c2)c(OC)c1	none (no result: DRD3 antagonist)
O=C(NCCCN1CCOCC1)c1ccc2c(c1)N(Cc1ccccc1)C(=O)c1ccccc1S2	none
O=c1cc(-c2ccccc2)oc2ccc(O)cc12	none
COC(=O)c1c(-c2cccs2)csc1NC(=O)COc1c(C)ccc(C)c1C	none (no result: DRD3 antagonist)
CCN(CC)C(=O)C1CCCc2c1[nH]c1ccc(Cl)cc21 (configuration not stated)	none
O=c1[nH]c(=O)n(Cc2ccccc2)c2nc(-c3cccs3)n(CCO)c12	none
CCN1CCN(S(=O)(=O)c2ccc(Cl)c(C(=O)Nc3ccc(OC(F)F)cc3)c2)CC1	D1 antag -33
Oc1ccc2[nH]ccc2c1	D1 antag -30.4
Cc1cc(O)c(C(C)C)cc1N=Nc1ccccc1C(=O)O	none
CCn1c(O)c(N=NC(=O)CNC(=O)c2ccccc2F)c2ccccc21	DRD3 antagonist -74.3
Cc1ccc(NC(=O)NNC(=O)COc2ccc3ccccc3c2)cc1	none
COc1cccc(-c2c(C(=O)N/N=C(\C)c3cccs3)nnn2-c2nonc2N)c1	D1 ag 215.9
CCCCC(=O)Nc1c(C(=O)N2CCN(c3ccccc3)CC2)oc2ccccc12	D1 antag -48 (no result: DRD3 antagonist)
Cc1cccc(NC(=O)CS(=O)(=O)c2nc(-c3ccccc3)cn2-c2cccc(Cl)c2)c1C	none (no result: DRD3 antagonist)
Cc1ccc(-n2cc(CN3CCC(CO)(Cc4cccc(C(F)(F)F)c4)CC3)cn2)cc1	DRD3 antagonist -61
CCOC(=O)C1CCN(S(=O)(=O)c2cc(-c3onc(C)c3C)ccc2OC)CC1	none (no result: DRD3 antagonist)
Cn1cnc2c1c(=O)[nH]c(=O)n2Cc1ccccc1	none
CCOc1ccc(NC(=O)CC2C(=O)N(c3cccc(C)c3)C(=O)N2CCC2=CCCCC2)cc1 (configuration not stated)	none (no result: DRD3 antagonist)
C/C=C(/C)C(=O)O[C@@H]1c2cc3c(c(OC)c2-c2c(cc(OC)c(OC)c2OC)[C@@H](OC(C)=O)[C@@H](C)[C@H]1C)OCO3	D1 antag -62
O=C(O)c1ccc(NC(=O)c2cn(-c3ccccc3)nc2-c2cccc(Cl)c2)cc1	D3 ag 36.1
Cc1cc(C)c2sc(NC(=O)c3ccc(S(=O)(=O)N4CCOCC4)cc3)nc2c1	none (no result: DRD3 antagonist)
Cc1ccc(C)c(N2CCN(S(=O)(=O)c3cc(C(=O)Nc4ccccc4C(F)(F)F)ccc3F)CC2)c1	none (no result: DRD3 antagonist)
COc1ccc(C(=O)NC(=S)Nc2ccc(CN3CCOCC3)cc2)cc1	none
CCOC(=O)c1cc(C)sc1NC(=O)CN1CCN(C(=O)c2ccco2)CC1	none
Cc1ccc(S(=O)(=O)N(C)C)cc1NC(=O)CSc1nnc(C2CC2)n1C1CC1	D1 antag -67.5
NC(=O)COC(=O)c1ccc(S(=O)(=O)NCc2ccco2)cc1	none
COc1ccccc1N1CCN(C(=O)Cn2ncc3c(=O)oc4ccccc4c32)CC1	none (no result: DRD3 antagonist)
Cn1c(=O)[nH]c(=O)c2c1nc(SCC(O)CO)n2Cc1ccccc1Cl (configuration not stated)	D1 antag -64
CCCCN1C(=O)c2[nH]nc(-c3ccccc3O)c2C1c1ccc(OCc2ccccc2)cc1 (configuration not stated)	none (no result: DRD3 antagonist)
CCOC(=O)c1c(C)[nH]c(C)c1C(=O)COC(=O)c1cccc(S(=O)(=O)N(CC)CC)c1	D1 antag -49.1
COc1ccc(CCCN2CCC(CN3C(=S)NC[C@@H]3Cc3ccccc3)CC2)cc1OC	DRD3 antagonist -55 (no result: D1 antag, D1 potentiator, D1 ag)
Cc1cccc(NC(=O)CCC(=O)N/N=C/c2cc([N+](=O)[O-])ccc2O)c1	DRD3 antagonist inconclusive
CC(=O)c1c(C)[nH]c(C(=O)OCc2nnc(-c3ccccc3)o2)c1C	D1 antag -32
OC(CN1CCCCC1)Cn1c2ccccc2c2cc(Br)ccc21 (configuration not stated)	D1 antag -62.9, D1 ag 44.5
COc1cccc(-c2ccc3c(N)c(C(=O)Nc4ccc(C)c(F)c4)sc3n2)c1	none (no result: DRD3 antagonist)
CCCOc1ccc2ccccc2c1/C=N/n1cnnc1	none
Cc1cc(C(=O)COC(=O)c2ccc(N)c([N+](=O)[O-])c2)c(C)n1-c1ccc2c(c1)OCO2	none
O=[N+]([O-])c1ccc(O)c(/C=N/Nc2ccc(Cl)nn2)c1	DRD3 antagonist -84.1
COc1ccc(/C=C2\CCCc3c2nc2ccccc2c3C(=O)OCC(=O)c2c(N)n(C)c(=O)n(C)c2=O)cc1	D1 antag -40 (no result: D3 ag, DRD3 antagonist)
CCc1ccc(-n2c(=O)c3cccnc3n2CC(=O)N(CC)c2cccc(C)c2)cc1	none (no result: DRD3 antagonist)
